High-throughput results: PubChem BioAssay, National Center for Advancing Translational Sciences (NCATS)
Shown are actives, neighbours in structure and some others; about 19% of the full set was active somewhere.
uPA surface inh: cell surface uPA generation inhibition. cell surface uPA generation assay, qHTS. Potency, µM (highest dose often 38.3 µM), for inactives: at the top dose activity change, negative = inhibition, most hits filed as inhibitors. actives 0.31% (n = 330,000); active = well fitted inhibition curve with a large enough effect; inconclusive = small, poorly fitted or top-dose-only effect; inactive = no such curve, though single readings can be large or run the other way; tested in mouse RAW 264.7 cells; note: potency is the fitted concentration of half-maximal effect; nearly all actives have a fitted effect of over 55% in size
DT40 TDP1 CPT: growth inhibition of DT40 Tdp1-/-;hTDP1 cells with camptothecin (screen for TDP1 inhibitors) | chicken DT40 Tdp1-/-;hTDP1 cells + 20 nM CPT, ATP luminescence, 48 h | Potency, µM (highest dose often 46.2 µM), for the others: at the top dose activity change, negative = growth inhibition, usual class: inhibitors | actives 12% (n = 420,000); note: potency is the fitted concentration of half-maximal effect; nearly all actives have a fitted effect of over 55% in size
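Cell growth measured by CellTiter-Glo luminescence after a minimum 48 h, 37 C compound exposure with 20 nM CPT in Tdp1-knockout DT40 cells stably expressing hTDP1, seeded 400/well; qHTS titration format.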
HT1080-NT tox: kills 2HG-producing HT-1080-NT fibrosarcoma cells; AID 686970; actives 1.6% (n = 360,000); HT-1080-NT fibrosarcoma viability, CellTiter-Glo ATP luminescence, 48 h; Potency, µM (top dose mostly 46.1 µM), inactives show top-dose activity, negative = less viability, usual class: cytotoxic;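 note: NT is the 2HG producing partner of a matched IDH1 knockdown line; potency is the fitted concentration of half-maximal effect; 0% = DMSO-treated cells and -100% = media-only wells without cells; nearly all actives have a fitted effect of over 55% in size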
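HT-1080-NT; 750 cells/well; 5% FBS RPMI; 48 h compound, 37 degrees C; CellTiter-Glo luminescence; curve fitting and curve-class assignment.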
TDP1 cell noCPT: qHTS for Inhibitors of human tyrosyl-DNA phosphodiesterase 1 (TDP1): qHTS in cells in absence of CPT; DT40 Tdp1-/- hTDP1 cells, no CPT, ATP luminescence, 48 h; Potency, µM (doses to about 46.2 µM), inactives show at the highest dose activity change, negative = growth inhibition, usual class: inhibitors; actives 15% (n = 420,000); AID 686978, 2013; note: potency is the fitted concentration of half-maximal effect; nearly all actives have a fitted effect of over 55% in size
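Stably hTDP1-transfected Tdp1-null chicken DT40 cells were treated with library compounds minus camptothecin and grown for at least 48 hr at 37 °C, after which cellular ATP was quantified by luminescence.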
IL1B secr inh: blocks inflammasome-driven IL-1 beta release | actives 4.7% (n = 360,000) | activity change, % at 57.5 µM | THP-1 LPS/ATP IL-1B secretion, AlphaLISA, 16 h; stronger effect = lower value | AID 743279; in the data active = activity change below about -50%; inconclusive = mostly about -30% to -49%
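THP-1 cells pretreated 1 hr with compounds (up to 57.5 uM final), then stimulated with LPS (250 ng/mL final) plus ATP (1.25 mM final); secreted IL-1B measured by AlphaLISA after 16 hr, decreased signal indicating inhibition.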
HT1080 IDH1KD tx: kills HT-1080 cells with IDH1 knockdown; HT-1080 IDH1 knockdown viability, ATP luminescence, 48 h; Potency, µM (titrated, usually from 46.1 µM), without a hit: at the highest dose activity, negative = toxicity, hits mostly cytotoxic; actives 2% (n = 360,000); AID 686971;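 note: potency is the fitted concentration of half-maximal effect; 0% = DMSO wells and -100% = cell-free medium wells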
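% activity derives from luminescence (CellTiter-Glo), normalised to DMSO and no-cell wells. HT-1080-IDH1KD cells, 750/well, had 48 h compound exposure at 37 °C.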
* hit, by the source's call; ? = inconclusive; nt = no result given; ! = a repeat was not active. Unless noted, calls come from the whole dose curve; as a rule, active = well fitted curve in the direction sought with a large enough effect; inconclusive = small, poorly fitted or top-dose-only effect, or another doubt; inactive = no such curve, though single readings can be large; an effect the other way counts as inactive or inconclusive. Unless noted, % is set by controls: 0 for no effect and ±100 for the full control effect.

SMILES	uPA surface inh	DT40 TDP1 CPT	HT1080-NT tox	TDP1 cell noCPT	IL1B secr inh	HT1080 IDH1KD tx
COc1cc(CN2CCCC(CO)(Cc3ccccc3C)C2)cc2c1OCO2 (stereo not drawn)	-4%	15µM*	-29%	?	-63*	?
CC[C@@]1(C(=O)OC)N[C@H](CN(C)C(=O)Nc2ccc(C)cc2)[C@@H]2C(=O)N(Cc3ccccc3)C(=O)[C@@H]21	-21%	29µM*	-4%	?	-7	-5%
Cn1cc(C2NC(=O)c3ccccc3N2)c2ccccc21 (stereo not drawn)	-15%	1.2µM*	4.6µM*	1.6µM*	29	8.2µM*
N=C(N)c1ccc(/C=C/c2ccc(C(=N)N)cc2O)cc1	-5%	13µM*!	2%	?	-3	0%
CCCCCCCCC(=O)NC(NC(=S)N1CCOCC1)C(Cl)(Cl)Cl (stereo not drawn)	11%	?	?	15µM*	-7	11µM*
CC(=O)Oc1ccc(N2C(=O)C3C(C2=O)C(C(=O)c2ccc(Cl)cc2)N2CCCC32)cc1 (stereo not drawn)	-2%	?	?	18µM*	-101*	23µM*
O=C(N/N=C/c1cc2ccccc2nc1Cl)[C@H]1C[C@@H]1c1ccccc1	-1%	21µM*	0%	16µM*	0	-3%
C[C@@H](NC(=O)c1[nH]cnc1C(=O)Nc1cccc(Cl)c1)c1ccccc1	-17%	?	?	?	6	?
Cc1nn(C)c(C)c1CCNC(=O)Nc1cccc(Cl)c1C	nt	1%	nt	-26%	nt	nt
CC(=O)c1ccc(NC(=O)C2CCN(S(=O)(=O)c3cccs3)CC2)cc1	-2%	?	0%	?	3	-5%
COC(=O)[C@]1(C)N[C@H](CN(C)C(=O)Nc2ccc(C)cc2)[C@@H]2C(=O)N(C)C(=O)[C@@H]21	11%	-29%	1%	-16%	20	0%
Cc1ccccc1-c1noc(-c2ccc(N3CCC(C)CC3)c([N+](=O)[O-])c2)n1	nt	-25%	nt	-12%	nt	nt
Cc1nc2ccc(NS(=O)(=O)c3ccc(F)c(F)c3)cc2s1	-25%	18µM*	3%	?	33	-6%
COc1ccc2cc(S(=O)(=O)NCc3cccnc3)ccc2c1	3%	?	-28%	8.2µM*	14	?
COc1ccccc1N1CCN(C(=O)c2cc3cc(Cl)ccc3[nH]2)CC1	20%	16µM*	-1%	18µM*	-1	-3%
CCOC(=O)c1c(NC(=O)c2cc(=O)c3c(C)cc(C)cc3o2)sc2c1CCC2	nt	-4%	nt	0%	nt	nt
Cc1cccc(-c2nc3ccccc3n3c(-c4ccccc4)c4c(=O)n(C)c(=O)n(C)c4c23)c1	nt	-6%	nt	2%	nt	nt
CCn1c(=O)c2sccc2n2c(CCCC(=O)N3CCN(c4ccc(F)cc4)CC3)nnc12	nt	15µM*	nt	18µM*	nt	nt
CCN(CC)C(=O)Cn1cc(SCC(=O)NC2CCCCC2)c2ccccc21	nt	-23%	-2%	-21%	-23	0%
Cc1c(Br)c([N+](=O)[O-])nn1C(C)C(=O)N1CCc2ccccc2C1 (stereo not drawn)	-8%	-14%	-2%	-20%	-8	-2%
CC1CCCN(C(=O)N2c3ccccc3Sc3ccccc32)C1 (stereo not drawn)	nt	?	?	13µM*	-1	10µM*
COC(=O)C1=C(C)N(Cc2ccco2)C(=O)N[C@H]1c1cccc(C(F)(F)F)c1	-6%	?	-2%	?	?	-3%
CCOc1ccc(CCNC(=O)c2sc3ncccc3c2-n2c(C)ccc2C)cc1	nt	13µM*	nt	15µM*	nt	nt
Cc1cccc(S(=O)(=O)N(C)C[C@@H]2OCc3cn(nn3)CCCC(=O)N([C@H](C)CO)C[C@H]2C)c1	nt	-27%	10%	?	14	2%
Cc1cc(C(=O)COC(=O)c2cccc(S(=O)(=O)N(C)C)c2)c(C)n1CC1CCCO1 (stereo not drawn)	-15%	16µM*	6%	?	10	-19%
SMILES	uPA surface inh	DT40 TDP1 CPT	HT1080-NT tox	TDP1 cell noCPT	IL1B secr inh	HT1080 IDH1KD tx
CCN1C(=O)[C@@H]2[C@@H](c3ccc(-c4ccc5c(c4)OCO5)c(OC)c3)N3CCCC[C@@]3(C(=O)OC)[C@@H]2C1=O	21%	?	5%	?	17	-2%
Cc1cc(N(C)N)nc(NC(=O)NS(=O)(=O)c2ccccc2Cl)n1	0%	-1%	0%	-3%	20	8%
O=C(NCCO)C(=O)NCC1OCCCN1S(=O)(=O)c1cc(F)ccc1F (stereo not drawn)	3%	4%	7%	13%	-14	24%
COc1cc(CNc2ccc(C)c(C)c2)cc(OC)c1OC	?	2.1µM*	5µM*	1.3µM*	25	4µM*
COc1cccc(CN(C)C(=O)Cc2c[nH]c3ccccc23)c1OC	-27%	?	-30%	16µM*	25	-7%
N#Cc1cccc(NC(=O)N2CC[C@@]3(CCCN(C(=O)c4ccncc4)C3)C2)c1	nt	7%	nt	0%	nt	nt
N#Cc1ccccc1OCC(=O)NNC(=O)CCC1CCCC1	1%	0%	3%	-9%	20	8%
Cc1cc(C)c(-c2c(N)cc(Br)cc2Br)c(N)c1	-2%	?	?	?	2	?
COc1ccc(NC(=O)C(NS(=O)(=O)c2cccc3nsnc23)C(C)C)cc1OC (stereo not drawn)	nt	-7%	nt	-3%	nt	nt
CCCCNC(=O)C(=O)Nc1cc2c3c(c1)CCC(=O)N3CCC2	-1%	19%	2%	5%	6	0%
COc1cc(/C=C/C(=O)OCC(=O)Nc2ccc3[nH]c(=O)[nH]c3c2)ccc1OC(F)F	nt	-6%	7%	-7%	28	6%
CSc1ncc(Cl)c(C(=O)C(C#N)c2nc3c(C)cc(C)cc3c(=O)[nH]2)n1 (stereo not drawn)	-4%	?	-27%	26µM*	1	-18%
O=C(Nc1cccc([N+](=O)[O-])c1)c1ccc2ccccc2c1O	-6%	23µM*	?	15µM*	-63*	?
CC1(C(=O)Nc2ccccc2F)CCN1C(=O)Cc1ccc(-c2ccccc2)cc1 (stereo not drawn)	nt	?	?	15µM*	4	?
Cc1nc2ccccc2n1-c1ccccc1	-2%	?	1%	?	14	0%
COc1ccc2[nH]c(=O)c(-c3nnn(-c4ccc(F)cc4)n3)cc2c1	-1%	4.6µM*	2%	16µM*	13	-1%
